Experimental data as given in the supplement of paper PMC6992640.

System: WHIM30 (cells of a triple-negative basal-like breast cancer xenograft)
Assay: cell viability of combination (% of vehicle); higher = less cytotoxic
Conditions: 1 µM; 72 h; partner dose: 10 nM
Method: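 PDX cells were treated for 72 h with each drug at 1 µM plus carfilzomib (10 nM; 100 nM for WHIM2). Luciferase viability is expressed as percent of vehicle.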

Row | Compound | cell viability of combination
1 | CC(C)CC(NC(=O)C(CCc1ccccc1)NC(=O)CN1CCOCC1)C(=O)NC(Cc1ccccc1)C(=O)NC(CC(C)C)C(=O)C1(C)CO1 (stereo not given) [Carfilzomib (PR-171)] + CC(C)C[C@H](NC(=O)[C@H](CCc1ccccc1)NC(=O)CN1CCOCC1)C(=O)N[C@@H](Cc1ccccc1)C(=O)N[C@@H](CC(C)C)C(=O)[C@@]1(C)CO1 [Carfilzomib] | 9.47
2 | COc1cc2c(Oc3ccc4[nH]c(C)cc4c3F)ncnc2cc1OCCCN1CCCC1 [Cediranib (AZD217)] + CC(C)C[C@H](NC(=O)[C@H](CCc1ccccc1)NC(=O)CN1CCOCC1)C(=O)N[C@@H](Cc1ccccc1)C(=O)N[C@@H](CC(C)C)C(=O)[C@@]1(C)CO1 [Carfilzomib] | 11.6
3 | CN(C(=O)CN(CCO)CC(=O)N(C)C(C)(C)Cc1ccccc1)C(C)(C)Cc1ccccc1 [Oxethazaine] + CC(C)C[C@H](NC(=O)[C@H](CCc1ccccc1)NC(=O)CN1CCOCC1)C(=O)N[C@@H](Cc1ccccc1)C(=O)N[C@@H](CC(C)C)C(=O)[C@@]1(C)CO1 [Carfilzomib] | 20.8
4 | COC(=O)C12CCC(C)(C)CC1C1C(=O)C=C3C4(C)C=C(C#N)C(=O)C(C)(C)C4CCC3(C)C1(C)CC2 (stereo not given) [Bardoxolone methyl] + CC(C)C[C@H](NC(=O)[C@H](CCc1ccccc1)NC(=O)CN1CCOCC1)C(=O)N[C@@H](Cc1ccccc1)C(=O)N[C@@H](CC(C)C)C(=O)[C@@]1(C)CO1 [Carfilzomib] | 14.3
5 | Cl.Cl.O=C1c2c(O)ccc(O)c2C(=O)c2c(NCCNCCO)ccc(NCCNCCO)c21 [Mitoxantrone HCl] + CC(C)C[C@H](NC(=O)[C@H](CCc1ccccc1)NC(=O)CN1CCOCC1)C(=O)N[C@@H](Cc1ccccc1)C(=O)N[C@@H](CC(C)C)C(=O)[C@@]1(C)CO1 [Carfilzomib] | 5.21
6 | C[C@H]1O[C@@H](O[C@H]2[C@@H](O)C[C@H](O[C@H]3[C@@H](O)C[C@H](O[C@H]4CC[C@@]5(C)[C@H](CC[C@@H]6[C@@H]5C[C@@H](O)[C@]5(C)[C@@H](C7=CC(=O)OC7)CC[C@]65O)C4)O[C@@H]3C)O[C@@H]2C)C[C@H](O)[C@@H]1O [Digoxin] + CC(C)C[C@H](NC(=O)[C@H](CCc1ccccc1)NC(=O)CN1CCOCC1)C(=O)N[C@@H](Cc1ccccc1)C(=O)N[C@@H](CC(C)C)C(=O)[C@@]1(C)CO1 [Carfilzomib] | 4.55
7 | CO[C@@]12[C@H](COC(N)=O)C3=C(C(=O)C(C)=C(N)C3=O)N1C[C@@H]1N[C@@H]12 [Mitomycin C] + CC(C)C[C@H](NC(=O)[C@H](CCc1ccccc1)NC(=O)CN1CCOCC1)C(=O)N[C@@H](Cc1ccccc1)C(=O)N[C@@H](CC(C)C)C(=O)[C@@]1(C)CO1 [Carfilzomib] | 23.5
8 | C=C1C(=CC=C2CCCC3(C)C2CCC3C(C)C=CC(C)C(C)C)CC(O)CC1O (stereo not given) [Doxercalciferol] + CC(C)C[C@H](NC(=O)[C@H](CCc1ccccc1)NC(=O)CN1CCOCC1)C(=O)N[C@@H](Cc1ccccc1)C(=O)N[C@@H](CC(C)C)C(=O)[C@@]1(C)CO1 [Carfilzomib] | 17
9 | CNCCC(Oc1cccc2ccccc12)c1cccs1.Cl (stereo not given) [Duloxetine HCl] + CC(C)C[C@H](NC(=O)[C@H](CCc1ccccc1)NC(=O)CN1CCOCC1)C(=O)N[C@@H](Cc1ccccc1)C(=O)N[C@@H](CC(C)C)C(=O)[C@@]1(C)CO1 [Carfilzomib] | 16.1
10 | COc1cc2c(Nc3ccc(Br)cc3F)ncnc2cc1OCC1CCN(C)CC1 [Vandetanib (ZD6474)] + CC(C)C[C@H](NC(=O)[C@H](CCc1ccccc1)NC(=O)CN1CCOCC1)C(=O)N[C@@H](Cc1ccccc1)C(=O)N[C@@H](CC(C)C)C(=O)[C@@]1(C)CO1 [Carfilzomib] | 15.1
11 | COc1ccc(C[C@H](N)C(=O)N[C@@H]2[C@H](O)[C@H](n3cnc4c(N(C)C)ncnc43)O[C@@H]2CO)cc1.Cl.Cl [Puromycin dihydrochloride] + CC(C)C[C@H](NC(=O)[C@H](CCc1ccccc1)NC(=O)CN1CCOCC1)C(=O)N[C@@H](Cc1ccccc1)C(=O)N[C@@H](CC(C)C)C(=O)[C@@]1(C)CO1 [Carfilzomib] | 5.17
12 | CN1CCN(CCOc2cc(OC3CCOCC3)c3c(Nc4c(Cl)ccc5c4OCO5)ncnc3c2)CC1 [Saracatinib (AZD0530)] + CC(C)C[C@H](NC(=O)[C@H](CCc1ccccc1)NC(=O)CN1CCOCC1)C(=O)N[C@@H](Cc1ccccc1)C(=O)N[C@@H](CC(C)C)C(=O)[C@@]1(C)CO1 [Carfilzomib] | 21.1
13 | CCCCc1oc2ccccc2c1C(=O)c1cc(I)c(OCCN(CC)CC)c(I)c1.Cl [Amiodarone HCl] + CC(C)C[C@H](NC(=O)[C@H](CCc1ccccc1)NC(=O)CN1CCOCC1)C(=O)N[C@@H](Cc1ccccc1)C(=O)N[C@@H](CC(C)C)C(=O)[C@@]1(C)CO1 [Carfilzomib] | 20.3
14 | CCOc1nc2cccc(C(=O)OC(C)OC(=O)OC3CCCCC3)c2n1Cc1ccc(-c2ccccc2-c2nn[nH]n2)cc1 (stereo not given) [Candesartan Cilexetil] + CC(C)C[C@H](NC(=O)[C@H](CCc1ccccc1)NC(=O)CN1CCOCC1)C(=O)N[C@@H](Cc1ccccc1)C(=O)N[C@@H](CC(C)C)C(=O)[C@@]1(C)CO1 [Carfilzomib] | 18.9
15 | CCN(CC)CCCC(C)Nc1ccnc2cc(Cl)ccc12.O=P(O)(O)O.O=P(O)(O)O (stereo not given) [Chloroquine diphosphate] + CC(C)C[C@H](NC(=O)[C@H](CCc1ccccc1)NC(=O)CN1CCOCC1)C(=O)N[C@@H](Cc1ccccc1)C(=O)N[C@@H](CC(C)C)C(=O)[C@@]1(C)CO1 [Carfilzomib] | 13.5
16 | CS(=O)(=O)CCNCc1ccc(-c2ccc3ncnc(Nc4ccc(OCc5cccc(F)c5)c(Cl)c4)c3c2)o1.Cc1ccc(S(=O)(=O)O)cc1.Cc1ccc(S(=O)(=O)O)cc1 [Lapatinib Ditosylate] + CC(C)C[C@H](NC(=O)[C@H](CCc1ccccc1)NC(=O)CN1CCOCC1)C(=O)N[C@@H](Cc1ccccc1)C(=O)N[C@@H](CC(C)C)C(=O)[C@@]1(C)CO1 [Carfilzomib] | 23.7
17 | CCc1cnn2c(NCc3ccc[n+]([O-])c3)cc(N3CCCCC3CCO)nc12 (stereo not given) + CC(C)C[C@H](NC(=O)[C@H](CCc1ccccc1)NC(=O)CN1CCOCC1)C(=O)N[C@@H](Cc1ccccc1)C(=O)N[C@@H](CC(C)C)C(=O)[C@@]1(C)CO1 [Carfilzomib] | 7.14
18 | CC(C)(C)Cn1c(N)nc2ccc(-c3[nH]c(C(C)(C)C)nc3-c3ccc(F)cc3)nc21.CS(=O)(=O)O.CS(=O)(=O)O + CC(C)C[C@H](NC(=O)[C@H](CCc1ccccc1)NC(=O)CN1CCOCC1)C(=O)N[C@@H](Cc1ccccc1)C(=O)N[C@@H](CC(C)C)C(=O)[C@@]1(C)CO1 [Carfilzomib] | 14.4
19 | C=C1C(=CC=C2CCCC3(C)C2CCC3C(C)CCCC(C)(C)O)CC(O)CC1O (stereo not given) [Calcitriol] + CC(C)C[C@H](NC(=O)[C@H](CCc1ccccc1)NC(=O)CN1CCOCC1)C(=O)N[C@@H](Cc1ccccc1)C(=O)N[C@@H](CC(C)C)C(=O)[C@@]1(C)CO1 [Carfilzomib] | 19.1
20 | CNC1CCC(c2ccc(Cl)c(Cl)c2)c2ccccc21.Cl (stereo not given) [Sertraline HCl] + CC(C)C[C@H](NC(=O)[C@H](CCc1ccccc1)NC(=O)CN1CCOCC1)C(=O)N[C@@H](Cc1ccccc1)C(=O)N[C@@H](CC(C)C)C(=O)[C@@]1(C)CO1 [Carfilzomib] | 11
